The results in this text go back to PubChem BioAssay (EPA / NIEHS).

The AC50 is the concentration at which the activity in the assay is half-maximal.

Activity calls are given as the source filed them. How the source made its calls: active means hit-call score of the fitted dose curve at least 0.9, where 1 is the maximum; inactive means score below 0.9.

Read-out in the assay: adenosine kinase (ADK) gene, ADK (gene 132)
In words: LTEA_HepaRG_ADK: Life Technologies and Expression Analysis (LTEA) Assay for adenosine kinase (ADK) gene using HepaRG (AID 2283471). The note with it: mRNA level, 48 h; actives raise or lower the signal. The protocol:
LTEA_HepaRG is a cell based, multiplexed-readout assay that uses HepaRG, a human liver cell line, with measurements taken at 48 hours after chemical dosing on a 96-well plate.LTEA_HepaRG_ADK is one of 102 assay component(s) measured in the LTEA HepaRG cell culture assay. It is a marker of Steatosis.Data from the assay component LTEA_HepaRG_ADK was analyzed into 1 endpoint. This assay endpoint, LTEA_HepaRG_ADK, was analyzed with bidirectional fitting relative to DMSO as the negative control and baseline of activity. Using a type of inducible reporter, measures of mRNA induction for gain or loss-of-signal activity can be used to understand regulation of transcription factor activity. To generalize the intended target to other relatable targets, this assay endpoint is annotated to the kinase intended target family, where the subfamily is steatosis.
A total of 1060 chemcials from the ToxCast library were tested in eight-point concentration-response experiments. Cell culture and cytotoxicity assays were conducted at Thermo Fisher Scientific's Custom Services facility (Madison, WI). A single lot of human HepaRG cells (Thermo Fisher Scientific, Frederick, MD) was used for the cell culture experiments. 96-well format collagen type I coated plates of human HepaRG cells were prepared using established methods. Briefly, cryopreserved HepaRG cells were thawed, plated at a density of approximately 100,000 cells/well in HepaRG Thaw, Plate, and General Purpose media (HPRG770, Thermo Fisher Scientific), and incubated for 48 hours. 0.5% DMSO was selected as vehicle control to balance the requisite need of DMSO in HepaRG cultures to maintain differentiation (for example, baseline metabolism, proportions of hepatocytes vs. cholangiocytes), while enabling further hepatic receptor pathway activation (for example, PXR and CAR) in response to chemical exposure. 48 hours after plating, the culture medium was replaced with HepaRG Serum-Free Incudtion Media. Cells were exposed to each test chemical in duplicate and maintained in CO2 incubators for another 48 hours. Chemical plates were thawed to room temperature and 200x concentrations of treatment groups were prepared. 8-point conentration-reponse curves were made with the highest exposure at 100 uM, followed by half-log dilutions, all in 0.5% DMSO. Each test plate contained variouse controls, induction positive controls (1mM phenobarbital), cytotoxicity positive controls ([…] aflatoxin B1), vehicle controls (0.5% DMSO), and total lysis controls (0.5% DMSO). Cell morphology images were taken using an Essen IncuCyte FLR automated microscope, with six 96-well plates imaged in about 24 minutes. Images were captured and exported and JPEG files. Spent culture media was transfered to black-well plates for the LDH assay, and remaining media was sorted at -80 C for later use. Cells were treated with RLT buffer and frozen until shipped for gene expression analysis. Total RNA was isolated from the cell suspension in 75 uL of Buffer RLT (Qiagen, Germantown, MD 20874) by Quintiles/Expression Analysis (Durham, NC) using a custom isolation procedure. Total RNA from each plate well was transferred to a preamplification plate. Fluidigm's 96.96 Dynamic ArrayTM (Fluidigm, Amsterdam, the Netherlands) technology was used for gene expression analyses by quantitative reverse transcription polymerase chain reaction (qRT-PCR, performed by Quintiles/Expression Analysis, Durham, NC)89. Standard TaqManTM Assays (Applied Biosystems/ThermoFisher Scientific, Foster City, CA) were used to assess the expression of 93 genes selected based on their selectivity and sensitivity to important hepatic receptors known to be modulated by environmental chemicals; importance in human hepatocyte functionality; and hepatotoxicity. […]
Turning to `Nc1ccc(Cl)cc1N`, the compound was classed as inactive.
Still for that read-out and setting: with `c1ccc2c(c1)oc1ccccc12` the entry was “inactive”; with `Cc1cccc(N)c1N`, “inactive”; with `O=[N+]([O-])c1ccc(Oc2ccc(Cl)cc2Cl)cc1`, “inactive”.
The same measure, in the same setting: with `Oc1ccc2ccc3cccc4ccc1c2c34` the entry was “inactive”; with `Brc1ccc(Oc2ccccc2)cc1`, “inactive”; with `CCOc1cccc(C2(N3CCN(c4ccccc4)CC3)CCC(C)CC2)c1` (stereo not given), “inactive”.
The same measure, in the same setting: with `CCC[CH2][Sn]([Cl])([CH2]CCC)[CH2]CCC` the entry was “inactive”; with `CCCCC(CC)COC(=O)c1ccc(C(=O)OCC(CC)CCCC)c(C(=O)OCC(CC)CCCC)c1` (stereo not given), “inactive”.
For `ClC1=C(Cl)C2(Cl)C3C(Cl)C=CC3C1(Cl)C2(Cl)Cl` (stereo not given), the outcome was inactive.
Turning to `CCCCCCCCCCCCCN1CC(C)OC(C)C1` (stereo not given), the compound was called inactive.
Still for that read-out and setting: with `O=C(O)C1C2CCC(O2)C1C(=O)O` (stereo not given) the entry was “inactive”; with `c1ccc(C2CO2)cc1` (stereo not given), “inactive”; with `CN(C)c1ccccc1`, “inactive”.
Still for that read-out and setting: with `O=P(OCCCl)(OCCCl)OCCCl` the entry was “inactive”; with `c1ccc(N=Nc2ccccc2)cc1`, “inactive”.
Consider `C[C@]12C=CC3=C4CCC(=O)C=C4CC[C@H]3[C@@H]1CC[C@@H]2O`, for which the AC50 was 68.2 µM (active).
Take `Nc1ccc(Oc2ccc(N)cc2)cc1`: the result was inactive.
Same read-out and setting: with `CC(C)(C)OOC(=O)c1ccccc1` the entry was “inactive”; with `N#CC(Br)Br`, “inactive”.
The same measure, in the same setting: with `CCC(C)c1ccc(O)cc1` (stereo not given) the entry was “inactive”; with `CO[C@@H]1[C@H](OC(=O)NC(=O)CCl)CC[C@]2(CO2)[C@H]1[C@@]1(C)O[C@@H]1CC=C(C)C`, “inactive”; with `ClC1=C(Cl)[C@]2(Cl)[C@H]3[C@H]([C@@H]4C=C[C@H]3C4)[C@@]1(Cl)C2(Cl)Cl`, “inactive”.
On to `CC(C)(O)c1cnn2c(-c3ccc(F)c(-c4c(F)cccc4C#N)c3)cnc2n1`, for which the outcome was inactive.
Consider `Cc1ccc([N+](=O)[O-])cc1`, for which the compound was called inactive.
On to `CCNS(=O)(=O)C(F)(F)C(F)(F)C(F)(F)C(F)(F)C(F)(F)C(F)(F)C(F)(F)C(F)(F)F`, for which the compound was classed as inactive.
For `Clc1ccccc1Cl`, the compound was called inactive.
Same read-out and setting: with `C=CCc1ccc2c(c1)OCO2` the entry was “inactive”.
With `O=C(Oc1ccc(Br)cc1)N1CCN2CCC1CC2`, the compound was called inactive.
Consider `N#CC(Br)(Br)C(N)=O`, for which the compound was classed as inactive.
The same measure, in the same setting: with `CC(C)COC(=O)c1ccccc1C(=O)OCC(C)C` the entry was “inactive”; with `COC(=O)c1ccccc1N`, “inactive”; with `COP(=S)(OC)SCN1C(=O)c2ccccc2C1=O`, “inactive”.
On the same count and under the same terms, with `c1ccc2c(c1)-c1cccc3cccc-2c13` the entry was “inactive”; with `OCCCl`, “inactive”.
As to `Cc1ccc(N)c(N)c1`, the result was inactive.
Same read-out and setting: with `Clc1ccc(Cl)c(Cl)c1` the entry was “inactive”; with `Oc1ccccc1Cl`, “inactive”.
In the case of `O=C(N[C@H](c1ccccc1)[C@@H]1CN2CCC1CC2)c1c(Cl)ccc(C(F)(F)F)c1Cl`, the AC50 is 58 µM (active).
For the compound `C[N+](C)(C)CC1CO1` (stereo not given), the compound was called inactive.
